The text below walks through data of PubChem BioAssay (NCATS).

Test [1] can be described thus: Viability qHTS for spleen associated tyrosine kinase inhibitor (SYKi) naive MV4-11 cells (AID 1963823). Note: nearly all actives have a fitted effect of over 40% in size. The method, boiled down: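 CellTiter-Glo luminescence, 10 min room-temperature incubation, gave viability. Cells: naive MV4-11 (500/well), treated 72 hr at 37 C, 5% CO2.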
On the technique in general: In qHTS, concentration-response curves come from the screen itself.

A short description of test [2]: Viability qHTS for spleen associated tyrosine kinase inhibitor (SYKi) drug resistant MV4-11 cells (AID 1963824). Note: nearly all actives have a fitted effect of over 35% in size. In short, it runs like this: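 SYK inhibitor-resistant MV4-11 AML cells, 500 per well, added to predispensed compounds and incubated 72 hr at 37 C, 5% CO2. Viability measured by CellTiter-Glo luminescence after 10 min at room temperature.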

Records with an inconclusive call do not appear. A number with no mark means an inactive call. The source made the active and inactive calls. Calls come from the whole dose curve; as a rule, active = well fitted cell-killing curve with a large enough effect; inconclusive = small, poorly fitted or top-dose-only effect, or effect the other way; inactive = no such curve, though single readings can be large or run the other way.
Potency is the fitted concentration of half-maximal effect.

Regarding `C[C@@H]1O[C@@H](O[C@H]2[C@H](OC(=O)[C@]34CCC(C)(C)C[C@H]3C3=CCC5[C@@]6(C)C[C@H](O)[C@H](O[C@@H]7O[C@H](CO[C@@H]8OC[C@H](O)[C@H](O)[C@H]8O)[C@@H](O)[C@H](O)[C@H]7O)C(C)(C)C6CC[C@@]5(C)[C@]3(C)C[C@H]4O)OC[C@@H](O)[C@@H]2O)[C@H](O)[C@H](O[C@@H]2OC[C@](O)(CO)[C@H]2O)[C@H]1O[C@@H]1OC[C@H](O)[C@H](O[C@@H]2OC[C@@H](O)[C@H](O)[C@H]2O)[C@H]1O` (some centres undefined), in test [1], the viability (% of control) was 72% [at 9.25 µM]. The viability, % of control in test [2] is 85% [at 9.25 µM].
For the compound `CN(Cc1cccs1)c1ncnc2ccc(-c3ccc4c(c3)OCO4)cc12`, the Potency in test [1] and in test [2] was 11.6 µM (active) each time.
Turning to `COc1cc(C(CO)CO[C@@H]2O[C@H](CO)[C@@H](O)[C@H](O)[C@H]2O)ccc1O` (some centres undefined), the Potency result in test [1] and in test [2] was “inactive” throughout.
Turning to `O=C(NCc1ccc(OC(F)(F)F)cc1)C1c2ccccc2C(=O)N1C1CCOCC1` (centres undefined), the Potency result in test [1] and in test [2] was “inactive” in each case.
Consider `CC(C)(C)c1ccc(NC(=O)N2CCN(c3ncccc3Cl)CC2)cc1`, for which the Potency in test [1] is 3.66 µM (active); in test [2], 4.11 µM (active).
With `CC(C)c1cc(C(=O)N2CC[C@@H](NC(=O)C3CC3)C2)n[nH]1`, the Potency entry in test [1] and in test [2] was “inactive” throughout.
On to `C[C@@H]1O[C@@H](O[C@H]2[C@H](O)[C@@H](C(=O)O)O[C@@H](O[C@H]3CC[C@@]4(C)C(CC[C@]5(C)C4CC=C4C6CC(C)(C)CC[C@]6(C(=O)O)CC[C@]45C)C3(C)C)[C@@H]2O[C@@H]2O[C@H](CO)[C@@H](O)[C@H](O)[C@H]2O)[C@H](O)[C@H](O)[C@H]1O` (some centres undefined), for which, in test [1], the viability (% of control) is 72.6% [at 9.25 µM]. Besides, the viability, % of control in test [2] is 81.7% [at 9.25 µM].
With `COc1cc(C(C)=O)ccc1O[C@@H]1O[C@H](CO[C@@H]2OC[C@@H](O)[C@H](O)[C@H]2O)[C@@H](O)[C@H](O)[C@H]1O`, the Potency entry in test [1] and in test [2] was “inactive” in each case.
As to `CC(O)/C=C/C1(O)C(C)C(O[C@@H]2O[C@H](CO)[C@@H](O)[C@H](O)[C@H]2O)C(O)CC1(C)C` (some centres undefined), the Potency entry in test [1] and in test [2] was “inactive” in each case.
With `C=C(C)[C@@H]1CC[C@]2(C(=O)O)CC[C@]3(C)C(CCC4[C@]5(C)C(CC[C@]43C)C(C)(C)[C@@H](O)[C@@H]5C(=O)O)C12` (some centres undefined), the Potency result in test [1] and in test [2] was “inactive” throughout.
Turning to `CC1OC(OC2C(C)OC(OC3C(OC(=O)/C=C/c4ccc(O)cc4)C(CO)OC(OC4(COC(=O)/C=C/c5ccc(O)cc5)OC(CO)C(O)C4O)C3OC3OCC(O)(CO)C3O)C(O)C2O)C(O)C(O)C1O` (centres undefined), the viability (% of control) in test [1] is 86.5% [at 9.25 µM]. For the same compound, the viability, % of control in test [2] is 112% [at 9.25 µM].
Turning to `CC1(C(=O)O)CCCC2(C)C3=CCC4CC3(CCC12)CC4CO` (centres undefined), the Potency entry in test [1] and in test [2] was “inactive” throughout.
For `C=C1C(=O)OC2C=C(C)CC/C=C(\CO)CC(O)C12` (centres undefined), the Potency is 10.3 µM (active) in test [1] and 11.6 µM (active) in test [2].
In the same order, the values of `C=CC1C(O[C@@H]2O[C@H](CO)[C@@H](O)[C@H](O)[C@H]2O)OC=C(C(=O)OC)C1Cc1nccc2c1[nH]c1ccccc12` (some centres undefined) are “inactive” and 3.99 µM (active).
In the same order, the values of `Cn1ccnc1CCOC(c1cc2nccc(C(=O)O)c2[nH]1)c1ccccc1Cl` (centres undefined) are “inactive” and “inactive”.
In the same order, the values of `CC1=CC2/C=C(\C)CCC(O)C(=O)C(O)CC(=O)C23C(=O)NC(CC(C)C)C3C1C` (centres undefined) are 10 µM (active) and 11.2 µM (active).
Consider `CC1(C)CCCC2(C)C=C(C(=O)O)C(O)CC12` (centres undefined), for which the Potency result in test [1] and in test [2] was “inactive” throughout.
With `C=CCN(/C=C1\C(=O)OC(COC)C2(C)C1=C(O)C(=O)C1=C2C(OC(C)=O)CC2(C)C(=O)CCC12)CC=C` (centres undefined), the Potency in test [1] was 13 µM (active); in test [2], 20.6 µM (active).
In the same order, the values of `C=C(CCC1=C(C)[C@H]2[C@H](CC3[C@@H]4CC=C5C[C@@H](O)C[C@@H](O)[C@]5(C)C4[C@H](O)C[C@@]32C)O1)CO[C@@H]1O[C@H](CO)[C@@H](O)[C@H](O)[C@H]1O` (some centres undefined) are 0.611 µM (active) and 0.485 µM (active).
In the same order, the values of `Cc1cc2c(F)c(Oc3ncnn4cc(OCC(C)OC(=O)C(C)N)c(C)c34)ccc2[nH]1` (centres undefined) are 10.3 µM (active) and 8.2 µM (active).
In the same order, the values of `Cc1ccc(C)c(NS(=O)(=O)c2cc(C(=O)Nc3ccccc3-c3ccccc3)ccc2C)c1` are 23.1 µM (active) and 16.4 µM (active).
For the compound `CCn1cc(C2=NOC(C(=O)Nc3c(C)n(C)n(-c4ccccc4)c3=O)C2)c(C)n1` (centres undefined), the Potency result in test [1] and in test [2] was “inactive” each time.
`COc1ccc(C[C@H](C)NC[C@@H](O)c2ccc(O)c(NC=O)c2)cc1`: the Potency result in test [1] and in test [2] was “inactive” each time.
With `C=C1C(=O)O[C@H]2C1CCC(C)=C1C(=O)C=C(C)[C@@]12O` (some centres undefined), the Potency in test [1] is 7.31 µM (active); in test [2], 8.2 µM (active).
On to `COc1cc(C(CO)C(OC2OC(CO)C(O)C(O)C2O)c2ccc(O)c(OC)c2)ccc1O` (centres undefined), for which the Potency result in test [1] and in test [2] was “inactive” in each case.
`C[C@@H](Oc1cc(-n2cnc3ccc(OC4CCN(C)CC4)cc32)sc1C(N)=O)c1ccccc1C(F)(F)F`: the Potency in test [1] was 0.0184 µM (active); in test [2] it was 0.0092 µM (active).
Take `CC1OC(O[C@@H]2[C@H](O)[C@@H](OC3OC(CO)C(O)C(O)C3O)[C@H](OC(=O)[C@]34CCC(C)(C)C[C@H]3C3=CCC5[C@@]6(C)CC[C@H](O[C@@H]7O[C@H](C(=O)O)[C@@H](O)[C@H](O[C@@H]8OC[C@@H](O)[C@H](O)[C@H]8O)[C@H]7O[C@@H]7O[C@H](CO)[C@H](O)[C@H](O)[C@H]7O)[C@@](C)(C=O)C6CC[C@@]5(C)[C@]3(C)C[C@H]4O)O[C@@H]2C)C(O)C(O)C1OC1OCC(O)C(O)C1O` (some centres undefined): the viability (% of control) in test [1] was 87.4% [at 4.97 µM]. The viability, % of control in test [2] was 89.9% [at 4.97 µM].
For `C=C1CC23CC1CCC2C12OC(=O)C(C)(C(O)C(O)C1O)C2C3C(=O)O` (centres undefined), the Potency result in test [1] and in test [2] was “inactive” in each case.
For `C/C=C1\[C@H](O[C@@H]2O[C@H](CO)[C@@H](O)[C@H](O)[C@H]2O)OC=C(C(=O)OC)[C@H]1CC(=O)O`, the Potency result in test [1] and in test [2] was “inactive” throughout.
Take `C[C@H](NC(c1cccc2[nH]c(=O)c(=O)[nH]c12)P(=O)(O)O)c1ccc(Br)cc1` (some centres undefined): the Potency entry in test [1] was “inactive”. In addition, the Potency in test [2] was 14.6 µM (active).
In the same order, the values of `C(#Cc1cccc(CN2CCOCC2)c1)CCN1CCCCC1` are “inactive” and “inactive”.
In the same order, the values of `CC1(CO)CC2C(O)C3=C(CC(C)(O)C2C1)C(=O)OC3` (centres undefined) are “inactive” and “inactive”.
As to `CC1CCC2(NC1)OC1C(=O)C3C4CCC5CC(O[C@@H]6O[C@H](CO)[C@@H](O)[C@H](O)[C@H]6O[C@@H]6O[C@@H](C)[C@H](O)[C@@H](O)[C@H]6O)CCC5(C)C4CCC3(C)C1C2C` (some centres undefined), the Potency result in test [1] and in test [2] was “inactive” in each case.
As for `COc1cc2c(cc1OC)/C(=C/c1ccc(O)cc1)C(=O)N2`, the Potency in test [1] is 8.2 µM (active); in test [2], 18.4 µM (active).
In the same order, the values of `CCCCOc1ccc(-c2cncc(C(=O)NCc3cccnc3N3CCOCC3)c2)cc1Cl` are 18.4 µM (active) and 13 µM (active).
In the same order, the values of `C=C1C[C@]23C[C@H]1CC[C@H]2C1=C[C@H]2OC(=O)[C@@](C)([C@H]1[C@@H]3C(=O)O)[C@H]2O` are “inactive” and “inactive”.
In the same order, the values of `CNc1nc(-c2ccc3c(N)n[nH]c3c2)cc(N2CC(C(=O)NC3CCCCC3)CCC2C)n1` (centres undefined) are 2.31 µM (active) and 4.61 µM (active).
Consider `CN1C(=O)c2ccccc2NC(=O)[C@]12O[C@@H]2c1cccc(O)c1`, for which the Potency result in test [1] and in test [2] was “inactive” throughout.
For `C=C(C)C(=O)O[C@H]1[C@H]2C(=C)C(=O)O[C@@H]2/C=C(\CO)CC/C=C(/C=O)[C@@H]1O`, the Potency in test [1] is 10.1 µM (active); in test [2], 9.04 µM (active).
In the same order, the values of `Nc1nc(COC(=O)c2ccc([N+](=O)[O-])cc2)nc(Nc2ccccc2)n1` are “inactive” and “inactive”.
On to `CC1(C)CCC2(C(=O)OC3OC(COC4OC(CO)C(O)C(O)C4O)C(O)C(O)C3O)CCC3(C)C(=CCC4C5(C)CCC(OC6OCC(O)C(O)C6O)C(C)(C)C5CCC43C)C2C1O` (centres undefined), for which the viability (% of control) in test [1] is 56.1% [at 9.25 µM]. Moreover, in test [2], the viability, % of control was 90.4% [at 9.25 µM].
Regarding `C=C1[C@@H](OC(C)=O)CC[C@@]2(C)[C@@H](OC(C)=O)[C@H](OC(C)=O)C3=C(C)C[C@H](OC(=O)C(C)CC)[C@@H]([C@@H](OC(C)=O)[C@H]12)C3(C)C` (some centres undefined), the Potency is 1.53 µM (active) in test [1] and 1.22 µM (active) in test [2].
In the same order, the values of `C=C(C)C1CCC(C)C12CC(O)C1(C)OC1C2OC(=O)C(N)CCC(=O)O` (centres undefined) are “inactive” and “inactive”.
For `C/C=C1\[C@H](O[C@@H]2O[C@H](CO)[C@@H](O)[C@H](O)[C@H]2O)OC=C(C(=O)O)[C@H]1CC(=O)OCCc1ccc(O)cc1`, the Potency entry in test [1] and in test [2] was “inactive” throughout.
As for `CC(=O)O[C@H]1[C@H](C)[C@@H](O)[C@H]2[C@@H]1C=C(C(=O)O)[C@H]1C[C@@H]3[C@H]([C@H]21)[C@H]1C(=O)O[C@@H]2CC[C@@]3(C)O[C@]1(O)[C@@H]2C`, the Potency result in test [1] and in test [2] was “inactive” each time.
Turning to `CN1CCN(Cc2ccc(NC(=O)Cc3ccc(Oc4cc(NC(=O)C5CC5)ncn4)cc3)cc2C(F)(F)F)CC1`, the Potency entry in test [1] and in test [2] was “inactive” throughout.
Regarding `C[C@@H]1O[C@@H](O[C@H]2[C@H](O)[C@@H](O)[C@H](OC[C@H]3O[C@@H](OC(=O)[C@]45CCC(C)(C)C[C@H]4C4=CCC6[C@@]7(C)C[C@@H](O)[C@H](O)[C@@](C)(CO)C7[C@H](O)C[C@@]6(C)[C@]4(C)CC5)[C@H](O)[C@@H](O)[C@@H]3O)O[C@@H]2CO)[C@H](O)[C@H](O)[C@H]1O` (some centres undefined), in test [1], the viability (% of control) is 86.1% [at 9.25 µM]. Moreover, the viability, % of control in test [2] is 79.5% [at 9.25 µM].
